Experimental data as given in PubChem BioAssay AID1224903 (Bradner/Qi Labs at DFCI, 2016).
About 720 (1.1%) of roughly 66,000 compounds were called active. Rule as the data show it: active = normalised signal below about 0.5; inactive = the rest, inconclusive results apart. This excerpt belongs to a sample that is enriched for actives.

Each compound was assayed against Chromobox protein homolog 7 (Homo sapiens) (UniProt O95931) (assay: CBX7 chromodomain binding inhibitors, primary screen, biochemical, AlphaScreen (AID 1224903)). Conditions: AlphaScreen His6-CBX7 / biotin-H3K27me3 peptide binding, stronger effect = lower value; z-score: measured here: z-score of CBX7 signal.
Sequence of Chromobox protein homolog 7 (Homo sapiens) (O95931 whole entry, looked up): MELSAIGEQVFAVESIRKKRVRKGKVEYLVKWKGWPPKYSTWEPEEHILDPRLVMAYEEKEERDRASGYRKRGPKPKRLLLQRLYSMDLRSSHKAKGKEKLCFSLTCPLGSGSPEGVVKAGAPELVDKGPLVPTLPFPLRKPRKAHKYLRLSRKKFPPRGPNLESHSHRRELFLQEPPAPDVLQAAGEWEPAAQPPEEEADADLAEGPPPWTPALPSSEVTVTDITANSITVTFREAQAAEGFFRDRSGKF

SMILES | normalised signal (fraction of DMSO) | z-score
COc1ccc(-n2c3c(cc(C(=O)NC(C)(C)C)c2=O)C(=O)CC(C)(C)C3)cc1 | 1.06 (inactive) | 0.667
CCC(C)NC(=O)c1sc2ncn(CC(=O)Nc3ccccc3OC)c(=O)c2c1C (stereo unspecified) | 1.07 (inactive) | 0.734
Cc1cc(Nc2ccc(C)c(C)c2)n2ncnc2n1 | 1.04 (inactive) | 0.609
Cc1ccc(-c2nc(Nc3cccc(C(F)(F)F)c3)c3ccccc3n2)cc1 | 1.08 (inactive) | 1.39
CC(C)N(CCCNC(=O)C1CCC(=O)N1Cc1ccc(F)cc1)Cc1ccccc1 (stereo unspecified) | 0.995 (inactive) | -0.146
Clc1ccc2nc(-c3ccsc3)c(NC(c3ccccc3)c3ccccc3)n2c1 | 1.04 (inactive) | 1.58
COc1cccc(C2=NOC(C(=O)NCCc3ccccc3)C2)c1 (stereo unspecified) | 1.14 (inactive) | 1.85
COc1ccc(-c2cc(C(=O)NCCCn3ccnc3)no2)cc1 | 0.983 (inactive) | -0.364
Cc1ccc(Nc2nc(-c3ccccc3)c3cc(Cl)ccc3n2)cc1 | 1.7 (inactive) | 11.8
CCOc1ccc(-n2ccnc2SCC(=O)Nc2cccc(Cl)c2)cc1 | 0.445 (active) | -0.736
CCc1ccc(NC(=O)Cn2c(SCc3cccc(F)c3)nc3ccncc32)cc1 | 1.06 (inactive) | 0.594
CCOC(=O)c1cnc2c(C)cc(C)cc2c1Nc1ccc(N2CCOCC2)cc1 | 0.35 (active) | -16.2
COc1ccc(-c2nc(-c3ccc(F)cc3)c(-c3ccc(F)cc3)[nH]2)cc1OC | 0.322 (active) | -13.4
Cc1ccc(-c2nc(-c3ccccc3Cl)no2)cc1 | 1.16 (inactive) | 1.59
COc1cccc(-c2nc(CS(=O)(=O)CC(=O)NCCCN(CC(C)C)CC(C)C)c(C)o2)c1 | 1.42 (inactive) | 3.56
Cc1ccc(CNc2oc(-c3ccc(F)cc3)nc2C#N)cc1 | 0.934 (inactive) | -2.3
CCN(C(=O)Cc1nc(N)n[nH]1)C1(C(=O)Nc2ccccc2)CCCCC1 | 0.201 (active) | -14.5
Cc1ccc(C(=O)N2CC(=O)Nc3ccc(F)cc3C2c2ccc(F)cc2)cc1 (stereo unspecified) | 1.01 (inactive) | 0.159
COc1ccc(CCNC(=O)c2cn(-c3ccc(Cl)cc3)c(=O)c3ccccc23)cc1OC | 1.03 (inactive) | 0.92
COc1ccc(-n2ccnc2SCC(=O)Nc2ccc(C)cc2)cc1 | 0.62 (inactive) | -0.504
CC(C)c1ccc(C(=O)CC2(O)C(=O)N(Cc3ccccc3)c3ccc(Br)cc32)cc1 (stereo unspecified) | 0.876 (inactive) | -1.19
COc1ccc(-c2nnc(NC(=O)c3ccc(S(=O)(=O)N4CCC(C)CC4)cc3)o2)cc1 | 0.796 (inactive) | -4.6
CCOc1ccc2nc(C)cc(Nc3ccc(OC)c(OC)c3)c2c1 | 0.818 (inactive) | -2.64
